Measured values as given in PubChem BioAssay AID1159580 (chemical genetic matrix, 2015).
Where “and” joins values, the source holds several entries; their conditions need not be identical. Equal values may be shown once. In all, about 5,500 compounds went through this assay and about 2,000 (36%) were called active. Roughly 18% stayed inconclusive and do not appear here. Cut-off read from the data, not from the text of the source: active = normalized growth mostly below about 0.91 (no sharp cut-off); inconclusive = no clear call, values can overlap the other calls; inactive = mostly above about 0.92. The list shows a part of the results.

Assay: chemical genetic growth profiling, strain panel (AID 1159580);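 note: tested at 20 µM; growth read once vehicle control cultures reached saturation at 30 °C; 1 = growth at the plate median or of vehicle wells; lower values mean less growth of the strain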
Conditions: S. cerevisiae deletion strains, growth OD

Measured: normalized growth

COP(=O)(OC)OC=C(Cl)Cl
inactive: locus YAL013W, strain DEP1, active compounds read low 0.997 | locus YAL021C, strain ccr4, active compounds read low 0.988 | locus YAL026C, strain drs2, active compounds read low 0.993 | locus YAL030W, strain snc1, active compounds read low 1 | locus YBL061C, strain skt5, active compounds read low 0.984 | locus YBR009C, strain hhf1, active compounds read low 0.991 | locus YBR021W, strain FUR4, active compounds read low 1.05 | locus YBR023C, strain chs3, active compounds read low 0.995 | locus YBR171W, strain sec66, active compounds read low 1.01 | locus YBR229C, strain ROT2, active compounds read low 0.965 | locus YBR231C, strain swc5, active compounds read low 0.999 | locus YBR279W, strain paf1, active compounds read low 0.992 | locus YCL011C, strain gbp2, active compounds read low 0.994 | locus YCL016C, strain dcc1, active compounds read low 1.01 | locus YCL029C, strain bik1, active compounds read low 0.98 | locus YCL061C, strain MRC1, active compounds read low 0.991 | locus YCL069W, strain vba3, active compounds read low 1 | locus YCR088W, strain abp1, active compounds read low 1 | locus YDL005C, strain med2, active compounds read low 0.997 | locus YDL035C, strain GPR1, active compounds read low 0.977 | locus YDL040C, strain nat1, active compounds read low 0.989 | locus YDL074C, strain BRE1, active compounds read low 0.957 | locus YDL101C, strain DUN1, active compounds read low 0.964 | locus YDL134C, strain PPH21, active compounds read low 0.983 | locus YDL185W, strain tfp1, active compounds read low 0.947 | locus YDL192W, strain arf1, active compounds read low 0.983 | locus YDR001C, strain nth1, active compounds read low 0.998 | locus YDR069C, strain doa4, active compounds read low 0.975 | locus YDR101C, strain arx1, active compounds read low 0.986 | locus YDR137W, strain rgp1, active compounds read low 0.982 | locus YDR150W, strain NUM1, active compounds read low 0.985 | locus YDR159W, strain sac3, active compounds read low 0.965 | locus YDR162C, strain NBP2, active compounds read low 0.981 | locus YDR195W, strain ref2 0.933 | locus YDR297W, strain sur2, active compounds read low 0.99 | locus YDR318W, strain mcm21, active compounds read low 0.983 | locus YDR334W, strain swr1, active compounds read low 1.01 | locus YDR335W, strain msn5, active compounds read low 0.995 | locus YDR388W, active compounds read low 0.995 | locus YDR392W, strain spt3, active compounds read low 1 | locus YDR502C, strain sam2, active compounds read low 0.993 | locus YEL003W, strain gim4, active compounds read low 0.991 | locus YEL037C, strain rad23, active compounds read low 0.986 | locus YEL061C, strain CIN8 (second series), active compounds read low 0.984 | locus YEL061C, strain CIN8, active compounds read low 0.989 | locus YER015W, strain faa2, active compounds read low 0.982 | locus YER016W, strain bim1, active compounds read low 0.99 | locus YER110C, active compounds read low 0.969 | locus YER111C, strain swi4, active compounds read low 0.989 | locus YER155C, strain BEM2 (second series), active compounds read low 0.998 | locus YER155C, strain BEM2, active compounds read low 0.991 | locus YER167W, strain BCK2, active compounds read low 0.988 | locus YFR010W, strain ubp6, active compounds read low 0.994 | locus YGL078C, strain dbp3, active compounds read low 0.986 | locus YGL086W, strain mad1, active compounds read low 0.994 | locus YGL167C, strain pmr1, active compounds read low 0.994 | locus YGL173C, strain kem1, active compounds read low 0.986 | locus YGL227W, strain vid30, active compounds read low 0.991 | locus YGL240W, strain doc1, active compounds read low 0.978 | locus YGL248W, strain PDE1, active compounds read low 0.982 | locus YGL253W, strain hxk2, active compounds read low 0.998 | locus YGR078C, strain PAC10, active compounds read low 0.989 | locus YGR135W, strain pre9, active compounds read low 0.993 | locus YGR229C, strain SMI1, active compounds read low 1.01 | locus YGR252W, strain gcn5, active compounds read low 0.998 | locus YHR013C, strain ard1, active compounds read low 0.974 | locus YHR027C, strain rpn1, active compounds read low 1.01 | locus YHR030C, strain SLT2, active compounds read low 1.01 and 1.02 | locus YHR079C, strain IRE1 (second series), active compounds read low 0.982 | locus YHR079C, strain IRE1, active compounds read low 1.05 | locus YHR094C, strain hxt1, active compounds read low 0.993 | locus YHR129C, strain ARP1, active compounds read low 0.976 | locus YHR142W, strain chs7, active compounds read low 0.989 | locus YHR200W, strain rpn10, active compounds read low 0.989 | locus YIL066C, strain RNR3, active compounds read low 1 | locus YIL073C, strain SPO22, active compounds read low 1.06 | locus YIL125W, strain kgd1, active compounds read low 0.98 | locus YIR030C, strain dcg1, active compounds read low 0.988 | locus YJL092W, strain hpr5, active compounds read low 1 | locus YJL095W, strain BCK1 (second series), active compounds read low 0.996 | locus YJL095W, strain BCK1, active compounds read low 1.01 and 1.03 | locus YJL115W, strain asf1, active compounds read low 0.998 | locus YJL129C, strain trk1, active compounds read low 1.01 | locus YJL134W, strain LCB3, active compounds read low 1 | locus YJL154C, strain vps35, active compounds read low 0.997 | locus YJL164C, strain tpk1, active compounds read low 0.992 | locus YJL166W, strain qcr8, active compounds read low 0.992 | locus YJL168C, strain set2, active compounds read low 0.981 | locus YJL187C, strain SWE1 (second series), active compounds read low 0.976 | locus YJL187C, strain SWE1, active compounds read low 1 | locus YJR043C, strain POL32, active compounds read low 0.988 | locus YJR066W, strain TOR1, active compounds read low 0.981
